Measurements published in PubChem BioAssay (NCI).
About 83,000 compounds went through this panel and 20% of them were active in at least one assay; those are over-represented in the sample as a whole.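 A percent growth of 40 corresponds to 60% growth inhibition; 0 means no net growth; -100 means all cells died. Active threshold: below 10.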 Calls of active or inactive are those of the source.

Key:
Test in all cases: NCI-60 one-dose screen, 48 h (100 = growth as untreated, 0 = no growth, -100 = all killed)
Settings in all cases: 10 µM unless noted
HCT-15 colon = tested on: HCT-15 colon
HT29 colon = tested on: HT29 colon
SNB-75 CNS = tested on: SNB-75 CNS
SNB-19 CNS = tested on: SNB-19 CNS
U251 CNS = tested on: U251 CNS
PC-3 prostate = tested on: PC-3 prostate
SK-MEL-5 melanoma = tested on: SK-MEL-5 melanoma
UACC-62 melanoma = tested on: UACC-62 melanoma
LOX IMVI melanoma = tested on: LOX IMVI melanoma
SK-MEL-28 melanoma = tested on: SK-MEL-28 melanoma
SK-MEL-2 melanoma = tested on: SK-MEL-2 melanoma
EKVX NSCLC = tested on: EKVX NSCLC
SN12C renal = tested on: SN12C renal
UO-31 renal = tested on: UO-31 renal
TK-10 renal = tested on: TK-10 renal
ACHN renal = tested on: ACHN renal
CAKI-1 renal = tested on: CAKI-1 renal
A498 renal = tested on: A498 renal
CCRF-CEM leukemia = tested on: CCRF-CEM leukemia
MOLT-4 leukemia = tested on: MOLT-4 leukemia

Measured: growth

COc1cccc(OC)c1Oc1c(-c2nc3ccccc3s2)c(C)nn1-c1ccccc1
inactive: HCT-15 colon 51.7% | HT29 colon 71.2% | SNB-75 CNS 74.8% | SNB-19 CNS 92.7% | U251 CNS 84.8% | PC-3 prostate 51.1% | SK-MEL-5 melanoma 73.7% | UACC-62 melanoma 56.2% | LOX IMVI melanoma 62.9% | SK-MEL-28 melanoma 106% | SK-MEL-2 melanoma 90.6% | EKVX NSCLC 71.9% | SN12C renal 82.6% | UO-31 renal 49.5% | TK-10 renal 94.7% | ACHN renal 72.8% | CAKI-1 renal 44.9% | A498 renal 82.3% | CCRF-CEM leukemia 62.9% | MOLT-4 leukemia 51.2%

Nc1ccc([N+](=O)[O-])cc1N=C/C=C/c1ccccc1
inactive: HCT-15 colon 42.9% | HT29 colon 28.6% | SNB-75 CNS 86.6% | SNB-19 CNS 72.2% | U251 CNS 56.9% | PC-3 prostate 72.4% | SK-MEL-5 melanoma 56.5% | UACC-62 melanoma 63.2% | LOX IMVI melanoma 49% | SK-MEL-28 melanoma 94.8% | SK-MEL-2 melanoma 43.5% | EKVX NSCLC 97.5% | SN12C renal 50.6% | UO-31 renal 43.3% | TK-10 renal 79.8% | ACHN renal 81.7% | CAKI-1 renal 73.1% | A498 renal 79.3% | CCRF-CEM leukemia 18.3% | MOLT-4 leukemia 14.8%

Cc1ccc(Nc2nc(-c3ccc(F)cc3)c(C#N)c(=O)n2C)cc1
inactive: HCT-15 colon 55% | HT29 colon 78.2% | SNB-75 CNS 30% | SNB-19 CNS 56.2% | U251 CNS 68.2% | PC-3 prostate 67.9% | SK-MEL-5 melanoma 77.2% | UACC-62 melanoma 51.8% | LOX IMVI melanoma 74.3% | SK-MEL-28 melanoma 74.1% | SK-MEL-2 melanoma 70.8% | EKVX NSCLC 54.6% | SN12C renal 62.9% | UO-31 renal 44.8% | TK-10 renal 55.4% | ACHN renal 63% | CAKI-1 renal 59.3% | A498 renal 42.7% | CCRF-CEM leukemia 98.8% | MOLT-4 leukemia 81.5%

Cc1ccc(/C=C2\CN(C(=O)C(Cl)Cl)C/C(=C\c3ccc(C)cc3)C2=O)cc1
active: HCT-15 colon -39.2% | HT29 colon -5.72% | SNB-75 CNS -30.2% | SNB-19 CNS -53.7% | U251 CNS -94.9% | PC-3 prostate -49.3% | SK-MEL-5 melanoma -81.8% | UACC-62 melanoma -67.2% | LOX IMVI melanoma -92.2% | SK-MEL-28 melanoma -56.1% | SK-MEL-2 melanoma -5.43% | EKVX NSCLC -48.7% | SN12C renal -51.3% | UO-31 renal -100% | TK-10 renal -63.1% | ACHN renal -97.8% | CAKI-1 renal -49.6% | A498 renal -89.3% | CCRF-CEM leukemia 9.16% | MOLT-4 leukemia 0.0942%

CCOC(=O)c1c(C)nc2c(c1N)CC(=O)N2Cc1cc(OC)c(OC)c(OC)c1
inactive: HCT-15 colon 28.5% | SNB-75 CNS 53.9% | SNB-19 CNS 66.1% | U251 CNS 38.3% | PC-3 prostate 52.4% | SK-MEL-5 melanoma 23% | UACC-62 melanoma 51% | LOX IMVI melanoma 48.5% | SK-MEL-28 melanoma 73.6% | SK-MEL-2 melanoma 27% | EKVX NSCLC 51.6% | SN12C renal 74% | UO-31 renal 62.2% | TK-10 renal 54.8% | ACHN renal 64.9% | CAKI-1 renal 50.6% | A498 renal 35.8% | CCRF-CEM leukemia 78.2% | MOLT-4 leukemia 52.1%
active: HT29 colon 8.37%

C[C@@H]1O[C@@H](O[C@@H]2C[C@H](c3ccc4c(c3O)C(=O)C3=C(C4=O)[C@@]4(O)C(=O)C[C@](C)(O)C[C@@]4(O)C=C3)O[C@H](C)[C@H]2O)C[C@H](O)[C@@H]1O
inactive: HCT-15 colon 98.9% | HT29 colon 106% | SNB-75 CNS 86.8% | SNB-19 CNS 91.8% | U251 CNS 97.5% | PC-3 prostate 90.5% | SK-MEL-5 melanoma 100% | UACC-62 melanoma 94.2% | LOX IMVI melanoma 91% | SK-MEL-28 melanoma 113% | SK-MEL-2 melanoma 103% | EKVX NSCLC 102% | SN12C renal 94.2% | UO-31 renal 78.9% | TK-10 renal 101% | ACHN renal 102% | CAKI-1 renal 88.1% | A498 renal 95% | CCRF-CEM leukemia 93.8% | MOLT-4 leukemia 91.5%

O=c1oc2c(cnc3ccccc32)cc1-c1cccs1
inactive: HCT-15 colon 112% | HT29 colon 111% | SNB-75 CNS 92% | SNB-19 CNS 101% | U251 CNS 99.4% | PC-3 prostate 97.3% | SK-MEL-5 melanoma 101% | UACC-62 melanoma 101% | LOX IMVI melanoma 106% | SK-MEL-28 melanoma 115% | SK-MEL-2 melanoma 108% | EKVX NSCLC 103% | SN12C renal 98.4% | UO-31 renal 88.3% | TK-10 renal 106% | ACHN renal 102% | CAKI-1 renal 88.9% | A498 renal 107% | CCRF-CEM leukemia 103% | MOLT-4 leukemia 102%
